Measurements published in PubChem BioAssay AID1159580 (chemical genetic matrix, 2015).
In all, about 5,500 compounds went through this assay and about 2,000 (36%) were called active. About 18% were inconclusive and are not listed. No stated cut-off is given here; in the data, active means normalized growth mostly below about 0.91 (no sharp cut-off); inconclusive means no clear call, values can overlap the other calls; inactive means mostly above about 0.92. This is one part of the list.

Assay: chemical genetic growth profiling, strain panel (AID 1159580);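 further: tested at 20 µM; growth read once vehicle control cultures reached saturation at 30 °C; 1 = growth at the plate median or of vehicle wells; lower values mean less growth of the strain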
Conditions: S. cerevisiae deletion strains, growth OD
[1] = locus YDL101C, strain DUN1, hits give low values
[2] = locus YHR030C, strain SLT2, hits give low values

Measured: normalized growth

COc1ccccc1N1CC(C)(C)C(=O)N(C(=O)c2c(F)cccc2Cl)C1=S
inactive: locus YAL013W, strain DEP1, hits give low values 1.02 | locus YBR229C, strain ROT2, hits give low values 1.02 | locus YCL061C, strain MRC1, hits give low values 1.02 | [1] 1.03 | locus YDR150W, strain NUM1, hits give low values 0.933 | locus YEL061C, strain CIN8, hits give low values 0.985 | locus YGR078C, strain PAC10, hits give low values 1.02 | [2] 1.01 | locus YHR087W, strain rtc3, hits give low values 0.986 | locus YJL187C, strain SWE1, hits give low values 1.02 | locus YJR043C, strain POL32, hits give low values 1.03 | locus YJR075W, strain HOC1, hits give low values 1 | locus YKL190W, strain CNB1, hits give low values 1 | locus YLR039C, strain RIC1, hits give low values 0.862 | locus YLR058C, strain SHM2 (second series), hits give low values 0.995 | locus YLR085C, strain ARP6, hits give low values 0.984 | locus YLR262C, strain YPT6, hits give low values 0.86 | locus YML094W, strain GIM5, hits give low values 1 | locus YMR219W, strain ESC1, hits give low values 1.02 | locus YMR263W, strain SAP30, hits give low values 0.954 | locus YNL128W, strain TEP1, hits give low values 1.02 | locus YNL153C, strain GIM3, hits give low values 1 | locus YNL298W, strain CLA4 (second series), hits give low values 1.01 | locus YNL322C, strain KRE1, hits give low values 1.01 | locus YNR030W, strain Alg12, hits give low values 1 | locus YPL055C, strain LGE1, hits give low values 0.899 | locus YPL241C, strain CIN2, hits give low values 1.01 | locus YPR135W, strain CTF4, hits give low values 0.985

O=C(Nc1cc(Cl)cc(Cl)c1)c1cc(Cl)ccc1O
active: locus YDR052C, strain DBF4, hits give low values 0.91 | locus YGR092W, strain DBF2, hits give low values 0.321 | [2] 0.799 | locus YHR205W, strain SCH9, hits give low values 0.504 | locus YJL157C, strain FAR1, hits give low values 0.648 | locus YKL048C, strain ELM1, hits give low values 0.802 | locus YLR113W, strain HOG1, hits give low values 0.844 | locus YLR403W, strain SFP1, hits give low values 0.642 | locus YNL020C, strain ARK1, hits give low values 0.68 | locus YNL307C, strain MCK1 (second series), hits give low values 0.615 | locus YPL256C, strain CLN2, hits give low values 0.836
inactive: locus YAR019C, strain CDC15, hits give low values 0.93 | locus YBL105C, strain PKC1, hits give low values 0.94 | locus YBR135W, strain CKS1, hits give low values 0.922 | locus YBR136W, strain MEC1, hits give low values 0.943 | locus YBR160W, strain CDC28, hits give low values 0.934 | locus YDL017W, strain CDC7, hits give low values 0.936 | locus YDL028C, strain MPS1, hits give low values 0.94 | [1] 0.981 | locus YDL108W, strain KIN28, hits give low values 0.924 | locus YDL132W, strain cdc53, hits give low values 0.917 | locus YDL214C, strain PRR2, hits give low values 0.785 | locus YDR054C, strain cdc34, hits give low values 0.921 | locus YDR226W, strain ADK1, hits give low values 0.973 | locus YDR477W, strain SNF1, hits give low values 0.838 | locus YER123W, strain YCK3, hits give low values 0.75 | locus YER133W, strain GLC7, hits give low values 0.74 | locus YFL009W, strain cdc4, hits give low values 0.924 | locus YFL029C, strain CAK1, hits give low values 0.923 | locus YFR003C, strain YPI1, hits give low values 0.935 | locus YFR019W, strain FAB1, hits give low values 0.83 | locus YFR028C, strain CDC14, hits give low values 0.928 | locus YGR040W, strain KSS1, hits give low values 0.836 | locus YGR052W, strain FMP48, hits give low values 0.785 | locus YHR079C, strain IRE1, hits give low values 0.584 | locus YHR082C, strain KSP1, hits give low values 0.853 | locus YIL147C, strain SLN1, hits give low values 0.94 | locus YJL095W, strain BCK1, hits give low values 0.751 | locus YJL128C, strain PBS2, hits give low values 0.917 | locus YJR016C, strain ILV3, hits give low values 0.924 | locus YJR066W, strain TOR1 (second series), hits give low values 0.668 | locus YJR066W, strain TOR1, hits give low values 0.705 | locus YKL067W, strain YNK1, hits give low values 0.759 | locus YKL101W, strain HSL1, hits give low values 0.827 | locus YKL193C, strain SDS22, hits give low values 0.93 | locus YKL203C, strain TOR2, hits give low values 0.818 | locus YLR133W, strain CKI1, hits give low values 0.779 | locus YML070W, strain DAK1, hits give low values 0.805 | locus YMR001C, strain CDC5, hits give low values 0.93 | locus YMR205C, strain PFK2 (second series), hits give low values 0.784 | locus YMR277W, strain FCP1, hits give low values 0.927 | locus YNL006W, strain LST8, hits give low values 0.923 | locus YNL161W, strain CBK1, hits give low values 0.936 | locus YNL183C, strain NPR1, hits give low values 0.899 | locus YNL207W, strain RIO2, hits give low values 0.939 | locus YNL222W, strain SSU72, hits give low values 0.924 | locus YOL078W, strain AVO1, hits give low values 0.925 | locus YOL136C, strain PFK27, hits give low values 0.797 | locus YOR061W, strain CKA2, hits give low values 0.693 | locus YOR119C, strain RIO1, hits give low values 0.858 | locus YOR231W, strain MKK1, hits give low values 0.843 | locus YOR329C, strain SCD5, hits give low values 0.939 | locus YPL031C, strain PHO85, hits give low values 0.823 | locus YPL153C, strain RAD53, hits give low values 0.801 | locus YPL204W, strain HRR25, hits give low values 0.722 | locus YPL209C, strain IPL1, hits give low values 0.925 | locus YPR025C, strain CCL1, hits give low values 0.936 | locus YPR106W, strain ISR1, hits give low values 0.956 | locus YPR111W, strain DBF20, hits give low values 0.95 | strain NNK1, hits give low values 0.965 | strain TSCII, hits give low values 0.938
